In all, about 53,000 compounds went through this assay and about 900 (1.7%) showed an effect of 50% or more. The list comes from a sample in which strong results are over-represented; it also holds similar structures and randomly drawn compounds.
The molecules below were run on Mycobacterium tuberculosis (assay: Cornell - Phenotypic assay to identify agents that inhibit growth of Mycobacterium tuberculosis). Conditions: 10 mM as filed; unlikely as a test dose.
Assay type: functional
Set-up: scale not given: direction of the effect not stated beside the values
In the case of `CCOCc1cnc2n1CCN(C(=O)c1cccc3c1OCCO3)C2C` (centres undefined), the “Percent Effect” value is reported as -10.91%.
`Cc1ccc(N2CCN(c3ccccc3C)CC2C)nn1` (centres undefined) was tested, and the “Percent Effect” value was 29.54%.
With `CC(C)N1CCC(CNCc2c[nH]nc2C(C)(C)C)C1` (centres undefined) the “Percent Effect” value was 7.799%.
`O=C(Nc1nc2c(s1)CN(S(=O)(=O)C1CC1)CC2)c1cccc(Cl)c1` was tested, and the “Percent Effect” value was 52.55%.
For `CCn1cnnc1CNC(=O)N1CCN(c2cccs2)CC1`, the “Percent Effect” value was -10.74%.
With `C1CC(CN2C[C@H]3CC[C@@H]2CN(Cc2noc(C4CCCC4)n2)C3)C1` the “Percent Effect” value was 50.34%.
With `Cc1ccccc1CC(=O)N[C@@H]1CCC[C@@H](N2CCNC(=O)C2)[C@@H]1O` the “Percent Effect” value was 3.763%.
With `COc1cc(N2C[C@@H]3COC[C@]3(COc3cccnc3)C2)ncn1.O=C(O)C(F)(F)F.O=C(O)C(F)(F)F` the “Percent Effect” value was -11.05%.
With `CNc1[nH]nc(N)c1C(=O)Nc1ccc(OC)cc1` the “Percent Effect” value was -4.193%.
For `COc1cccc2c1OCC(CNc1cc(N)nc(SC)n1)C2` (centres undefined), the “Percent Effect” value was 106%.
In the case of `COC(=O)C1=NN2C(=NS(=O)(=O)c3ccccc32)N1`, the “Percent Effect” value is reported as 46.07%.
`CC(C)N(C(=O)Cn1c(-c2ccco2)cc2cccnc21)C(C)C.Cl` was tested, and the “Percent Effect” value was 99.58%.
For `O=C(O)C(F)(F)F.O=C1[C@H]2CN(CC3CC3)C[C@H]2CN1Cc1cccc(F)c1`, the “Percent Effect” value was 9.244%.
`Cc1cc(CNc2cc(Cl)ccc2OCCS(C)(=O)=O)no1` was tested, and the “Percent Effect” value was -0.6634%.
With `O=C(NCCNC(=O)c1scnc1Cl)c1ccccc1Cl` the “Percent Effect” value was 2.223%.
`CC(C)C(=O)N1CCC(c2nc3ccccn3c2NC(C)(C)C)CC1` was tested, and the “Percent Effect” value was 44.44%.
For `COC(=O)c1ccc(NCc2csc(C)n2)cc1Cl`, the “Percent Effect” value was 15.32%.
`Cc1nn(C)c(Cl)c1CNCc1cccnc1N1CCCCC1.Cl` was tested, and the “Percent Effect” value was 10.36%.
In the case of `COCCC(=O)N(CCC#N)c1ccc2c(c1)OCCO2`, the “Percent Effect” value is reported as 0.8387%.
In the case of `O=C(O)C(F)(F)F.O=C1Nc2ccccc2C12CCN(Cc1cccs1)CC2`, the “Percent Effect” value is reported as 50.44%.
With `CCn1cc(CN2CCC(c3ncc(Cl)cc3S(C)(=O)=O)CC2)c(C)n1` the “Percent Effect” value was 37.62%.
For `COc1ccc2c(c1)C(=O)N(C)C1(CCN(CC=C(C)C)CC1)N2`, the “Percent Effect” value was 0.8841%.
`CCC1CCCCN1Cc1ncc(C(C)(C)C)o1` (centres undefined) was tested, and the “Percent Effect” value was -71.87%.
For `N#Cc1ncn(CC(=O)Nc2cc(Cl)ccc2F)n1`, the “Percent Effect” value was 104.7%.
For `COCc1cccc(NC(=O)N(C)Cc2ncc(C)c(OC)c2C)c1`, the “Percent Effect” value was -1.951%.
For `O=C(c1cc(COc2ccc3c(c2)OCO3)[nH]n1)N1CCCCO1`, the “Percent Effect” value was 15.85%.
In the case of `OC(CN1CCN(CC2CCCCC2)CC1)c1ccccc1` (centres undefined), the “Percent Effect” value is reported as 2.655%.
In the case of `O=C(Cc1ccccc1)NCc1ncc(-c2ccccc2C(=O)O)cn1`, the “Percent Effect” value is reported as 23.42%.
With `CC1CC(=O)c2cc(C(=O)N3CCN(C)CC3)c(=O)[nH]c2C1` (centres undefined) the “Percent Effect” value was 4.231%.

Source: ChEMBL document CHEMBL3988442, “University of Dundee, Small-Polar-MMV Screening Library” (2021)
